This excerpt belongs to a sample that is enriched for hits.
14-3-3 PPI – 14-3-3 gamma protein interaction modulation; inhibition, % at 40 µM; P61981; actives 0.19% (n = 160,000); FP, 14-3-3gamma / TMR-pS259-Raf peptide binding; in the data active means inhibition above about 30%;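 further: 0% = protein plus tracer without compound and 100% = blank with tracer alone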
An asterisk follows results filed as active; + = active, no number; ! = not confirmed by another sample.

SMILES	14-3-3 PPI
COc1ccc(NC(=O)C23CCC(C2)C(C)(C)C3=O)cc1 (stereo not drawn)	0.7
C=CCNc1ccc2c3c(cccc13)C(=O)N(c1ccccc1)C2=O	158.1*
O=C(COc1ccc([N+](=O)[O-])cc1)Nc1ccccn1	-12.9
C/C(O)=c1/c(=O)nc2cccc3c2=c1c1ccccc1c3=O	34.6*
COc1ccccc1NC(=O)c1cc2ccccc2c(C=Nc2ccc(OC(F)F)cc2)c1O	112.1*
Cc1nc2cc(C(=O)O)ccc2s1	-6.7
CC1CCN(S(=O)(=O)N2CCC(C(=O)NCc3ccccn3)CC2)CC1	-4.3
COc1ccc(OC)c(NC(=O)COc2ccccc2C(C)C)c1	-2.2
O=C(NCc1cccnc1)c1cc2nc(-c3ccco3)cc(C(F)(F)Cl)n2n1	1.7
O=C(Cn1cc2c(n1)CCCC2)NCc1cccs1	-3.9
CCSc1nnc2c(n1)OC(c1ccc(CC)cc1)Nc1ccccc1-2 (stereo not drawn)	18.2
COc1ccc(N2CCN(CCNC(=O)c3cccn4c(=O)c5ccc(Cl)cc5nc34)CC2)cc1	-10.0
CCc1ccc(S(=O)(=O)N=C2C=C(Nc3ccccc3)C(=O)c3ccccc32)cc1	-93.3
O=C(NC(=O)N1CCN(c2ccccc2F)CC1)c1ccccc1	2.4
O=C(CSc1nnnn1-c1ccc2c(c1)OCO2)Nc1ccc(OC(F)(F)Cl)cc1	-2.8
COc1ccc(N2CCN(c3cc(N4CCN(S(=O)(=O)c5ccc(C)cc5)CC4)ccc3[N+](=O)[O-])CC2)cc1	-3.6

Bioassay records (PubChem BioAssay)
